Source: PubChem BioAssay
Shown are actives, neighbours in structure and some others; about 2.5% of the full set was active somewhere.
Pol beta inh – qHTS Assay for Inhibitors of DNA Polymerase Beta; Pol beta primer extension/strand displacement, fluorescence kinetic; Potency, µM (top dose mostly 114 µM), for the others: at the highest dose activity change, negative = inhibition, hits mostly inhibitors; 340,000 tested, 1.3% active; note: potency is the fitted concentration of half-maximal effect; % is set by controls: 0 for no effect and ±100 for the full control effect
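Reaction started by 50 nM substrate onto compound-treated Pol beta (10 nM, 15 min preincubation, room temperature); plates read at 0 min and 10 min. Normalized concentration-effect data fitted by four-parameter Hill equation.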
Pol kappa inh-1 – qHTS for Inhibitors of Polymerase Kappa; DNA polymerase kappa (Homo sapiens), Q9UBT6; purified Pol kappa, fluorescent DNA synthesis assay, 10 min; Potency, µM (highest dose often 107 µM), inactives show top-dose activity, negative = inhibition, actives largely listed as inhibitors; 400,000 tested, 0.53% active; AID 588579, 2011; note: potency is the fitted concentration of half-maximal effect; % is set by controls: 0 for no effect and ±100 for the full control effect
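Inhibition of 10 nM Pol kappa is measured by a fluorescent read-out at 0 and 10 min following addition of 50 nM substrate (final), with a 15-min room-temperature compound preincubation.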
Pol eta inh-1 – qHTS for Inhibitors of Polymerase Eta. recombinant Pol eta, fluorescent DNA replication assay. 390,000 tested, 1.2% active. Potency, µM (highest dose often 114 µM), inactives show top-dose activity change, negative = inhibition, usual class: inhibitors. DNA polymerase eta (Homo sapiens), Q9Y253; note: potency is the fitted concentration of half-maximal effect; % is set by controls: 0 for no effect and ±100 for the full control effect
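Fluorescent replication assay: 50 nM final substrate added after a 15 min room-temperature compound preincubation with 10 nM enzyme. Signal taken at 0 min and again at 10 min.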
Pol iota inh – qHTS for Inhibitors of Polymerase Iota. DNA polymerase iota (Homo sapiens), Q9UNA4. Pol iota fluorescent replication assay, 10 min. Potency, µM (doses to about 115 µM), for inactives: at the top dose activity, negative = inhibition, most hits filed as inhibitors. 390,000 tested, 1% active; note: potency is the fitted concentration of half-maximal effect
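Fluorescent replication assay read twice, at 0 min and 10 min after adding 50 nM (final) substrate. Enzyme (10 nM) and compounds were first incubated 15 min at room temperature; enzyme-free buffer wells were negative controls.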
L3MBTL1 inh – qHTS Assay for the Inhibitors of L3MBTL1 | Lethal(3)malignant brain tumor-like protein 1 (Homo sapiens), Q9Y468 | AlphaScreen L3MBTL1–H3K9me1 peptide binding | Potency, µM (highest dose often 57.1 µM), for the others: at the top dose activity, negative = inhibition, hits mostly inhibitors | 230,000 tested, 0.66% active; note: potency is the fitted concentration of half-maximal effect; % is set by controls: 0 for no effect and ±100 for the full control effect; nearly all actives have a fitted effect of over 60% in size
Target sequence (Q9Y468 whole entry, looked up): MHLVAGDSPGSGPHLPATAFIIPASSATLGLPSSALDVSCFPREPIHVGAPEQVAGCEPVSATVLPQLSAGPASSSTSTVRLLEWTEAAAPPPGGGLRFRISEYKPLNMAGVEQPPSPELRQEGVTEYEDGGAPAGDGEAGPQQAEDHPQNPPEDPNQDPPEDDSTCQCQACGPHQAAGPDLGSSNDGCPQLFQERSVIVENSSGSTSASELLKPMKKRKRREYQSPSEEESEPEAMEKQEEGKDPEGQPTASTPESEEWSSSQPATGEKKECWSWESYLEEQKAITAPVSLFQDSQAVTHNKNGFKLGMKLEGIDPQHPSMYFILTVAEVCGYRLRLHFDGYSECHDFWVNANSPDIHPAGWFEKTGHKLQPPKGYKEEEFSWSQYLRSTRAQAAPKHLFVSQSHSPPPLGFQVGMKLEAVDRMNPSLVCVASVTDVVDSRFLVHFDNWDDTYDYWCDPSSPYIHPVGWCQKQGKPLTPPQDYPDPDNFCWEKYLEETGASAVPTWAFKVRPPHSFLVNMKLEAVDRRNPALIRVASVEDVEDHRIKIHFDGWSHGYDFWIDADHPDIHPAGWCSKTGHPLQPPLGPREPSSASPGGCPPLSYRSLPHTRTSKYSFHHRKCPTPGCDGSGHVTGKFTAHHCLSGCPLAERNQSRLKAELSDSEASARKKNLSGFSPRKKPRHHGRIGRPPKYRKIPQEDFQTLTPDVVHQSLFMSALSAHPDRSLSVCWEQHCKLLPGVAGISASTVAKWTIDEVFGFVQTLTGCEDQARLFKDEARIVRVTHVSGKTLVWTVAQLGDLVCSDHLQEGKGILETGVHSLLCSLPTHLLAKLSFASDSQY
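AlphaScreen proximity signal between nickel-chelate acceptor and streptavidin donor beads (final 10 ug/mL) reports binding of 50 nM L3MBTL1 to 75 nM biotin-H3 K9me1 peptide; complex incubated with compounds 30 min at room temperature; cefsulodin titration as control.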
APE1 inh – qHTS Assay for Inhibitors of the Human Apurinic/apyrimidinic Endonuclease 1 (APE1); DNA repair nuclease/redox regulator APEX1 (Homo sapiens), P27695; recombinant APE1, TAMRA/BHQ-2 abasic DNA cleavage fluorescence; Potency, µM (highest dose often 65.8 µM), without a hit: top-dose activity change, negative = inhibition, actives largely listed as inhibitors; 350,000 tested, 0.35% active; AID 2517, 2012;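 note: potency is the fitted concentration of half-maximal effect; plate controls were vehicle for no effect and reference inhibitor for full effect; nearly all actives have a fitted effect of over 55% in size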
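Incision of a quenched TAMRA/BHQ-2 THF abasic-site duplex (50 nM) by 0.75 nM APE1, after 15 min compound preincubation, measured as fluorescence increase over three 60 s reads. Values normalized to buffer, DMSO and NSC13755 control wells.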
PGK validate – qHTS for inhibitors of Phosphogylcerate Kinase: Hit Validation Screen; shares compounds with Pol kappa inh-1; TbPGK coupled GAPDH assay, Kinase-Glo luminescence; Potency, µM (series often up to 57.5 µM), inactives show at the top dose activity change, negative = inhibition, most hits filed as inhibitors; 500 tested, 79% active; AID 686980, 2013; note: potency is the fitted concentration of half-maximal effect; % is set by controls: 0 for no effect and ±100 for the full control effect; nearly all actives have a fitted effect of over 65% in size
POLI cherry-pick – qHTS for Inhibitors of Polymerase Iota: Confirmatory Assay for Cherry-picked Compounds; Pol iota primer extension, TAMRA/BHQ fluorescence; AID 720496, 2013; 1,500 tested, 77% active; shares compounds with Pol kappa inh-1; Potency, µM, actives largely listed as inhibitors; note: potency is the fitted concentration of half-maximal effect
GALK inh confirm – Confirmation Assay for Inhibitors of Human Galactokinase (GALK) | shares compounds with Pol eta inh-1 | purified GALK, Kinase-Glo ATP depletion luminescence | Potency, µM (highest dose often 115 µM), for the others: top-dose activity, negative = inhibition, hits mostly inhibitors | 150 tested, 70% active | AID 2015, 2009
GALK redox cs – Confirmatory Assay for Inhibitors of Human Galactokinase (GALK): Phenol-HRP redox assay counterscreen; shares compounds with Pol eta inh-1; Phenol red-HRP H2O2 redox cycling, absorbance 600 nm; Potency, µM (series often up to 115 µM), for inactives: at the highest dose activity change, negative = H2O2 signal, usual class: inhibitors; 150 tested, 40% active
HEK293 tox – Secondary Assay for Inhibitors of Human Galactokinase (GALK): HEK-293 Cell Viability Assay; shares compounds with Pol eta inh-1; HEK-293 viability, ATP luminescence (CellTiter-Glo), 24/48 h; Potency, µM (top dose mostly 46.1 µM), for inactives: at the highest dose activity change, negative = cytotoxicity, most hits filed as inhibitors; AID 2547, 2010; 170 tested, 10% active; note: potency is the fitted concentration of half-maximal effect; % is set by controls: 0 for no effect and ±100 for the full control effect
Pol kappa inh-2 – qHTS for Inhibitors of Polymerase Kappa: Confirmatory Assay for Cherry-picked Compounds; shares compounds with Pol eta inh-1; purified Pol-kappa, fluorescent strand-displacement substrate; Potency, µM, hits mostly inhibitors; 920 tested, 76% active; note: potency is the fitted concentration of half-maximal effect
Pol eta inh-2 – qHTS for Inhibitors of Polymerase Eta: Confirmatory Assay for Cherry-picked Compounds | AID 720502, 2013 | Pol eta primer extension, TAMRA/BHQ fluorescence, 10 min | 2,600 tested, 64% active | Potency, µM, usual class: inhibitors | shares compounds with Pol eta inh-1; note: potency is the fitted concentration of half-maximal effect
* marks the source's active call; other numbers are inactive results; [ ] = another dose, or the depositor's remark. Calls come from the whole dose curve; as a rule, active = well fitted curve in the direction sought with a large enough effect; inconclusive = small, poorly fitted or top-dose-only effect, or another doubt; inactive = no such curve, though single readings can be large; an effect the other way counts as inactive or inconclusive.

What do the screens show for `O=C(/C=C/c1ccc(Br)cc1)NC(=S)Nc1ccc(S(=O)(=O)Nc2nccs2)cc1`?
Pol beta inh: inconclusive; Pol kappa inh-1: -5%; Pol eta inh-1: inconclusive; Pol iota inh: 16%; L3MBTL1 inh: -1%; APE1 inh: 3%; POLI cherry-pick: 15*; Pol eta inh-2: 17*

Results for CCN1CCN(CCNC(=O)c2ccc3nc(-c4cccc(C)c4)c(-c4cccc(C)c4)nc3c2)CC1 ?
Pol beta inh: 19%; Pol kappa inh-1: 12%; Pol eta inh-1: -25%; Pol iota inh: -1%; APE1 inh: -4%; GALK inh confirm: inconclusive; GALK redox cs: -27%; HEK293 tox: inconclusive

What do the screens show for `O=C(COC(=O)/C=C/c1cccc(F)c1)Nc1ncccn1`?
Pol beta inh: -27%; Pol kappa inh-1: inconclusive; Pol eta inh-1: 28µM*; Pol iota inh: 50µM*; APE1 inh: -6%; POLI cherry-pick: 42*; Pol eta inh-2: 48*

How did O=S1(=O)CCOC[C@H](c2ccccc2)N1Cc1ccc(F)cc1 do in these assays?
Pol kappa inh-1: -16%; Pol iota inh: 32%

How did CCOC(=O)N/N=C/c1ccccc1-c1cc(OC)ccc1OC do in these assays?
APE1 inh: 5%

What do the screens show for `CC1CCCC(NC(=O)CN(C)CC(=O)Nc2cccc(F)c2)C1C` (stereo not drawn)?
Pol kappa inh-1: 8%; Pol eta inh-1: -7%; Pol iota inh: 23%; L3MBTL1 inh: 3%; APE1 inh: -8%

How did CC(=O)OCC(=O)c1c[nH]c2ccccc12 do in these assays?
Pol beta inh: 0%; Pol kappa inh-1: 3%; Pol eta inh-1: -18%; Pol iota inh: 21%; L3MBTL1 inh: 14%; APE1 inh: 2%

How did COc1ccc2nc(C)cc(N/N=C/c3cccc(OC)c3O)c2c1 do in these assays?
Pol beta inh: inconclusive; Pol kappa inh-1: 79µM*; Pol eta inh-1: inconclusive; Pol iota inh: inconclusive; L3MBTL1 inh: -14%; APE1 inh: -24%; POLI cherry-pick: 30*; Pol kappa inh-2: inconclusive; Pol eta inh-2: 27*

What do the screens show for `CCC/C=C(\CCC)C(NP(=O)(c1ccccc1)c1ccccc1)c1ccc(-c2ccccc2)cc1` (stereo not drawn)?
APE1 inh: -3%

How did O=C(O)c1cccc(NC(=S)N/N=C/c2ccccc2OCc2cccc(Br)c2)c1 do in these assays?
Pol beta inh: -19%; Pol kappa inh-1: -11%; Pol eta inh-1: 20µM*; Pol iota inh: inconclusive; L3MBTL1 inh: -11%; APE1 inh: inconclusive; POLI cherry-pick: inconclusive; Pol eta inh-2: 48*

How did C/C(N)=C(/C#N)C(=O)CSc1nc2ccccc2[nH]1 do in these assays?
Pol beta inh: 14µM*; Pol kappa inh-1: inconclusive; Pol eta inh-1: 50µM*; Pol iota inh: 20µM*; APE1 inh: inconclusive; POLI cherry-pick: 34*; Pol eta inh-2: 27*

Results for CC(=O)Nc1ccc(C=NNc2ccc(S(=O)(=O)Nc3ccccc3C(=O)O)cc2[N+](=O)[O-])cc1 ?
Pol kappa inh-1: -30%; Pol eta inh-1: 22µM*; Pol iota inh: inconclusive; L3MBTL1 inh: inconclusive; APE1 inh: -4%; POLI cherry-pick: inconclusive; Pol kappa inh-2: 21*; Pol eta inh-2: 76*

What do the screens show for `Cc1cccc(CNC(=O)c2cccc(NC(=O)N3CCSc4ncccc43)c2)c1`?
Pol beta inh: -13%; Pol kappa inh-1: -43%; Pol eta inh-1: -8%; Pol iota inh: inconclusive

Results for O=C(Nc1ccccc1C(=O)OCc1cc(=O)n2ccsc2n1)c1ccccc1Cl ?
Pol beta inh: 23%; Pol kappa inh-1: -9%[60.1 µM]; Pol eta inh-1: 6%; Pol iota inh: 0%

Results for CC(=O)Oc1cccc(C(=O)O)c1OC(C)=O ?
Pol kappa inh-1: 5%[19.4 µM]; APE1 inh: -3%
